Screens (PubChem)
Sampled rows, rich in hits. Any-hit rate of the full collection: about 19%.
RORgamma inh = qHTS for inhibitors of ROR gamma transcriptional activity. Drosophila S2 Gal4-RORgamma UAS-luciferase reporter, 20 h. Potency, µM (titrated, usually from 53.6 µM), inactives show at the highest dose activity change, negative = inhibition, hits mostly inhibitors. 310,000 tested, 5.4% active. AID 2551, 2010; also: nearly all actives have a fitted effect of over 60% in size
Target sequence (P51450 whole entry, looked up, the tested form may be a part): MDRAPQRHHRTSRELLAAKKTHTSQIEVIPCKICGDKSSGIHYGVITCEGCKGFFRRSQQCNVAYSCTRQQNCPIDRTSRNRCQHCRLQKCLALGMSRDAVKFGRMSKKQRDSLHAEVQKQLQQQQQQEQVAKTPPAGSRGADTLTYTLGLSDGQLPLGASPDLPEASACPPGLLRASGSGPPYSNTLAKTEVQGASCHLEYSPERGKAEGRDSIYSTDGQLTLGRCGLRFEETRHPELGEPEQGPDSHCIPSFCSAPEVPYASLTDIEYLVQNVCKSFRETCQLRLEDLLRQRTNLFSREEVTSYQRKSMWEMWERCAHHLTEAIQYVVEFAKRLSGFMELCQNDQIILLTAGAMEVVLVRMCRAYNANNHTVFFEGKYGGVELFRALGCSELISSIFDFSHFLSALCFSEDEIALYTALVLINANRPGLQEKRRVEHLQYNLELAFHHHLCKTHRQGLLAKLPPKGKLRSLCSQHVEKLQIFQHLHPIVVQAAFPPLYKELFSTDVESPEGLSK
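A Gal4/UAS one-hybrid system in insect cells: metallothionein-promoter Gal4–ROR gamma fusion plus Photinus luciferase reporter. Copper sulfate 700 uM final, 20 hr ambient incubation, luminescent detection after 10 min with reagent.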
TDP1 cell noCPT = qHTS for Inhibitors of human tyrosyl-DNA phosphodiesterase 1 (TDP1): qHTS in cells in absence of CPT. DT40 Tdp1-/- hTDP1 cells, no CPT, ATP luminescence, 48 h. Potency, µM (titrated, usually from 46.2 µM), inactives show at the highest dose activity change, negative = growth inhibition, usual class: inhibitors. 420,000 tested, 15% active. AID 686978, 2013; also: nearly all actives have a fitted effect of over 55% in size
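No-CPT arm: Tdp1-/-;hTDP1 DT40 cells (400/well) plus compounds, incubated ≥48 hr at 37 °C. Readout CellTiter-Glo luminescence.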
DT40 TDP1 CPT = qHTS for Inhibitors of human tyrosyl-DNA phosphodiesterase 1 (TDP1): qHTS in cells in presence of CPT; chicken DT40 Tdp1-/-;hTDP1 cells + 20 nM CPT, ATP luminescence, 48 h; Potency, µM (top dose mostly 46.2 µM), for the others: top-dose activity change, negative = growth inhibition, hits mostly inhibitors; 420,000 tested, 12% active; also: nearly all actives have a fitted effect of over 55% in size
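Chicken DT40 Tdp1-/- cells complemented with human TDP1, 400 cells/well, exposed to compounds plus 20 nM camptothecin for at least 48 h at 37 C; viability read as ATP content by CellTiter-Glo luminescence.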
Gal4-VP16 FLuc = VP16 counterscreen qHTS for inhibitors of ROR gamma transcriptional activity. Drosophila S2 Gal4-VP16 UAS-luciferase, luminescence, 20 h. Potency, µM (highest dose often 53.6 µM), inactives show at the top dose activity, negative = inhibition, usual class: inhibitors. 310,000 tested, 3.5% active;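 also: Gal4-VP16 expression switched on by copper sulfate through the metallothionein promoter; nearly all actives have a fitted effect of over 50% in size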
TDP1 block = qHTS Assay for Inhibitors of Tyrosyl-DNA Phosphodiesterase (TDP1); Tyrosyl-DNA phosphodiesterase 1 (Homo sapiens), Q9NUW8; recombinant TDP1, AlphaScreen DNA substrate cleavage; Potency, µM (highest dose often 130 µM), without a hit: top-dose activity change, negative = inhibition, actives largely listed as inhibitors; 350,000 tested, 0.28% active; also: nearly all actives have a fitted effect of over 40% in size
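Steps: enzyme plus compound, 15 min RT; add biotin/phosphotyrosine-FITC oligonucleotide (15 nM final), react 5 min; add donor/acceptor beads (10 ug/ml final), 10 min; read AlphaScreen. Tdp1 at 1 nM final.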
An asterisk follows results filed as active; ? = inconclusive; / = not tested or not shown; ! = not confirmed by another sample; [ ] = dose if it differs, or a comment. Calls follow the shape of the dose curve; as a rule, active = well fitted curve in the direction sought with a large enough effect; inconclusive = small, poorly fitted or top-dose-only effect, or another doubt; inactive = no such curve, though single readings can be large; an effect the other way counts as inactive or inconclusive. % is scaled to controls: 0 for no effect and ±100 for the full control effect; potency is read from the fitted curve at half-maximal effect.

SMILES | RORgamma inh | TDP1 cell noCPT | DT40 TDP1 CPT | Gal4-VP16 FLuc | TDP1 block
Cc1cccc(N2C(=O)C3CC3C2=O)c1 (stereo not drawn) | 20.7% | -5.7% | -1.7% | -3.5% | -1.2%
COc1ccc(N(Cc2cc(=O)[nH]c3ccccc23)C(=O)CCl)cc1 | -11.8%[1.91 µM] | 2.06µM* | 2.06µM* | ? | /
CCn1nnc2cc(C(=O)NCCc3ccccc3F)ccc21 | ? | -15.0% | 14.1% | 11.2µM* | 6.3%
CCCCCn1cc2c(c1-c1ccc(Cl)cc1)c(=O)n(C)c(=O)n2C | / | 16.4µM* | 16.4µM* | / | 8.6%
O=Cc1cc(N=Nc2cccc(C(=O)O)c2)ccc1O | -4.9% | ? | -21.7% | -6.3% | 0.0%
COc1ccc(-c2nc3scc(CCNS(=O)(=O)c4ccc(F)cc4C)n3n2)cc1 | / | 16.4µM* | 16.4µM* | / | 5.2%
COc1cc(-c2oc3cc(O)cc(O)c3c(=O)c2O)ccc1O | 3.1% | / | / | -13.3% | 15.0%
Cc1cccc2c1-c1sc(C(=O)NCc3ccccc3Cl)cc1CO2 | / | 25.9µM* | 16.4µM* | / | /
CCCCN1C[C@H](Cc2ccccc2)[C@@H](CC(=O)NCc2ccc(OC)cc2)C1=O | 25.0% | 22.4µM*! | 17.8µM* | 0.0% | /
CC1CCN(C(=O)CN2c3cccc4cccc(c34)S2(=O)=O)CC1 | / | -9.9% | -25.4% | / | -1.6%
O=S(=O)(c1cccc(NC(=S)N2CCN(c3ccccc3)CC2)c1)C(F)F | -30.9% | 16.4µM* | 13µM* | -20.9% | 3.4%
Cc1ccc2c(-c3ccc([N+](=O)[O-])cc3)cc(=O)[nH]c2c1 | 30.0% | 6.2% | -11.1% | 1.7% | 4.8%
CCOc1ccc(CNC(=O)CCCn2nc(C)c3c(C)n(-c4ccc(C)cc4)nc3c2=O)cc1 | 13.6% | ? | ? | -5.6% | -7.0%
N#CCCn1cc(/C=N/O)c(-c2ccc(Cl)cc2)n1 | 28.3% | -5.9% | -15.6% | ? | 5.8%
Cc1ccccc1NC(=S)N(CCN1CCCCCC1)Cc1cccs1 | 10µM* | ? | ? | ? | 2.6%
Cc1c(Cl)cccc1NC(=O)CNC(=O)c1ccco1 | 4.0% | -27.5% | 5.2% | 5.4% | /
CN1CCc2c(sc(NC(=O)Cc3ccccc3)c2C#N)C1 | -6.4% | -12.4% | 2.3% | 3.7% | /
COc1ccc(-c2csc(CCn3nc(C)cc3C)n2)cc1OC | 16.2% | -6.5% | ? | -0.9% | 5.1%
CN(C)S(=O)(=O)c1cc(C(=O)OCCn2cnc3c2c(=O)n(C)c(=O)n3C)ccc1Cl | 16.1% | ? | -14.5% | 4.3% | 2.5%
COc1ccc(CCNS(=O)(=O)c2ccc3c(c2)NC(=O)CCS3)cc1OC | 21.4% | ? | 11.6µM* | -13.3% | 4.6%
COc1ccc(-c2nn(-c3ccccc3)cc2CNC(C)Cn2cncn2)c(F)c1 (stereo not drawn) | 17.2% | 1.2% | ? | 12.5% | 2.7%
Cc1cccc(N2CCN(CCCNc3ncnc4onc(-c5ccc(Cl)cc5)c34)CC2C)c1 (stereo not drawn) | / | 20.6µM* | ? | / | 4.2%
O=C(CCl)N1CCCC1c1ccc2c(c1)OCCO2 (stereo not drawn) | 4.47µM* | 1.16µM* | 0.731µM* | ? | /
Cc1ccc(CSC2=Nc3ccccc3C3=NC(CC(=O)NCc4cccs4)C(=O)N23)cc1 (stereo not drawn) | / | 16.4µM* | 16.4µM* | / | 0.5%
CN(C)c1ccc(C=NNC(=O)c2cccnc2)cc1 | / | ? | -21.3% | / | /
Cc1cccc(C)c1N1CCN(C(c2ccnc3ccccc23)c2nnnn2-c2ccc3c(c2)OCCO3)CC1 (stereo not drawn) | / | 14.6µM* | 18.4µM* | / | /
COc1ccc(-c2nc3ccc(C)cn3c2Cc2ccccc2)cc1OC | / | 23.1µM* | 18.4µM* | / | /
O=C(CCCC1=NS(=O)(=O)c2ccccc2N1)N1CCN(c2ccc(Cl)cc2)CC1 | 43.0% | ? | 16.4µM* | -3.0% | 2.6%
